Read-out in test [1]: Vascular cell adhesion molecule 1 (VCAM1), VCAM1 (gene 7412)
In words: BSK_4H_VCAM1: BioMAP Diversity Plus: 4H Assay for Vascular cell adhesion molecule 1 (VCAM1) Biomarker Activity (AID 2283033).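 On outcome: cell-surface VCAM-1 protein measured by ELISA.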 The following applies: primary human endothelial cells (HUVEC); actives raise or lower the signal. In outline: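 Endpoint derived from bidirectional fitting against DMSO controls of VCAM-1 ELISA signal in umbilical vein endothelial cells sampled at 24 h following treatment.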

Read-out in test [2]: urokinase plasminogen activator (uPA), PLAU (gene 5328)
In words: BSK_BE3C_uPA: BioMAP Diversity Plus: BE3C Assay for urokinase plasminogen activator (uPA) Biomarker Activity (AID 2283038).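 On outcome: uPA protein level quantified by ELISA in cell cultures; uPA read one day after compound addition.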 The following applies: primary human bronchial epithelial cells; actives raise or lower the signal. In outline: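 Primary human bronchial epithelial cells, uPA measured by ELISA 24 h after dosing. Bidirectional change relative to DMSO; cytotoxicity checked in parallel cultures by sulforhodamine B total-protein staining.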

Read-out in test [3]: Urokinase-type plasminogen activator receptor (uPAR), PLAUR (gene 5329)
In words: BSK_BE3C_uPAR: BioMAP Diversity Plus: BE3C Assay for Urokinase-type plasminogen activator receptor (uPAR) Biomarker Activity (AID 2283039).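 On outcome: uPAR protein level measured by ELISA on the cells; cells exposed to compound for one day before measurement.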 The following applies: primary human bronchial epithelial cells; actives raise or lower the signal. The gist of the method: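 A uPAR ELISA serves as the readout, taken 24 h after treating primary human bronchial epithelial cells. Responses in either direction are fitted against DMSO, which defines baseline activity.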

Read-out in test [4]: Interleukin-6 (IL6), IL6 (gene 3569)
In words: BSK_CASM3C_IL6: BioMAP Diversity Plus: CASM3C Assay for Interleukin-6 (IL6) Biomarker Activity for (AID 2283040). The note with it: primary human coronary artery smooth muscle cells; actives raise or lower the signal.

Read-out in test [5]: Tissue plasminogen activator (tPA), PLAT (gene 5327)
The test is described as follows: BSK_BE3C_tPA: BioMAP Diversity Plus: BE3C Assay for Tissue plasminogen activator (tPA) Biomarker Activity (AID 2283041).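 On outcome: tPA level quantified by ELISA one day after compound addition.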 The note with it: primary human bronchial epithelial cells; actives raise or lower the signal. In outline:
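Bidirectional curve fitting relative to DMSO defined activity, with tPA detected by ELISA in chemically treated human bronchial epithelial primary cells at 24 hours.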

Read-out in test [6]: Interleukin-8 (IL8), CXCL8 (gene 3576)
In words: BSK_CASM3C_IL8: BioMAP Diversity Plus: CASM3C Assay for Interleukin-8 (IL8) Biomarker Activity (AID 2283042).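 Further: IL-8 protein level quantified by ELISA.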 The following applies: primary human coronary artery smooth muscle cells; actives raise or lower the signal.

Read-out in test [7]: Human Leukocyte Antigen - DR isotype (HLADR), HLA-DRA (gene 3122)
In words: BSK_CASM3C_HLADR: BioMAP Diversity Plus: CASM3C Assay for Human Leukocyte Antigen - DR isotype (HLADR) Biomarker Activity (AID 2283043).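 Further: cell-surface HLA-DR protein level quantified by ELISA.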 The note with it: primary human coronary artery smooth muscle cells; actives raise or lower the signal.

Read-out in test [8]: Macrophage colony-stimulating factor (MCSF), CSF1 (gene 1435)
In words: BSK_CASM3C_MCSF: BioMAP Diversity Plus: CASM3C Assay for Macrophage colony-stimulating factor (MCSF) Biomarker Activity (AID 2283044).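 Further: M-CSF protein amount quantified by ELISA after 24 h exposure.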 The note with it: primary human coronary artery smooth muscle cells; actives raise or lower the signal.

Read-out in test [9]: Low-density lipoprotein receptor (LDLR), LDLR (gene 3949)
In words: BSK_CASM3C_LDLR: BioMAP Diversity Plus: CASM3C Assay for Low-density lipoprotein receptor (LDLR) Biomarker Activity (AID 2283045).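 Further: LDLR protein level on the cell surface quantified by ELISA.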 The following applies: primary human coronary artery smooth muscle cells; actives raise or lower the signal.

Read-out in test [10]: Monocyte Chemoattractant Protein-1 (MCP1), CCL2 (gene 6347)
The test is described as follows: BSK_CASM3C_MCP1: BioMAP Diversity Plus: CASM3C Assay for Monocyte Chemoattractant Protein-1 (MCP1) Biomarker Activity (AID 2283046).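 Further: MCP-1 level quantified by ELISA 24 h after dosing.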 The following applies: primary human coronary artery smooth muscle cells; actives raise or lower the signal.

Test [11] in a line: BSK_CASM3C_Proliferation: Cell Proliferation Assessment in the BioMAP Diversity Plus: CASM3C Assay (AID 2283047).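 Further: sulforhodamine B total protein stain as relative cell number at 560 nm; sub-confluent cells exposed 48 h before staining; fitted both ways against DMSO so gain or loss of cell number.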 The note with it: primary human coronary artery smooth muscle cells.
Read-out in test [12]: Monokine induced gamma interferon (MIG), CXCL9 (gene 4283)
The test is described as follows: BSK_CASM3C_MIG: BioMAP Diversity Plus: CASM3C Assay for Monokine induced gamma interferon (MIG) Biomarker Activity (AID 2283048).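 Further: MIG protein level measured by ELISA.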 The note with it: primary human coronary artery smooth muscle cells; actives raise or lower the signal.

Read-out in test [13]: serum amyloid A (SAA), SAA1 (gene 6288)
In words: BSK_CASM3C_SAA: BioMAP Diversity Plus: CASM3C Assay for serum amyloid A (SAA) Biomarker Activity (AID 2283049).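 Further: SAA protein level quantified by ELISA.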 The following applies: primary human coronary artery smooth muscle cells; actives raise or lower the signal.

Test [14] can be described thus: BSK_CASM3C_SRB: Viability Assessment in the BioMAP Diversity Plus: CASM3C Assay (AID 2283050).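 Further: cells exposed to compound for 24 h.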 The following applies: primary human coronary artery smooth muscle cells.
Read-out in test [15]: Thrombomodulin, THBD (gene 7056)
The test is described as follows: BSK_CASM3C_Thrombomodulin: BioMAP Diversity Plus: CASM3C Assay for Thrombomodulin Biomarker Activity (AID 2283051).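 Further: thrombomodulin protein level measured by ELISA 24 h after dosing.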 The note with it: primary human coronary artery smooth muscle cells; actives raise or lower the signal.

Read-out in test [16]: Interferon-gamma inducible Protein 10 (IP10), CXCL10 (gene 3627)
In words: BSK_BE3C_IP10: BioMAP Diversity Plus: BE3C Assay for Interferon-gamma inducible Protein 10 (IP10) Biomarker Activity (AID 2283034). The note with it: primary human bronchial epithelial cells; actives raise or lower the signal. In outline: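 Using primary human bronchial epithelial cultures, the assay captures IP-10 by ELISA one day (24 h) after exposure. Parallel SRB staining of total protein flags overt cytotoxicity. Fits run bidirectionally relative to DMSO.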

Read-out in test [17]: Plasminogen activator inhibitor-1 (PAI1), SERPINE1 (gene 5054)
The test is described as follows: BSK_BE3C_PAI1: BioMAP Diversity Plus: BE3C Assay for Plasminogen activator inhibitor-1 (PAI1) Biomarker Activity (AID 2283037). The note with it: primary human bronchial epithelial cells; actives raise or lower the signal. In outline:
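PAI-1 biomarker levels in treated human bronchial epithelial cells are determined by ELISA at 24 h. Both increases and decreases relative to DMSO are fitted.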

Read-out in test [18]: Monokine induced gamma interferon (MIG), CXCL9 (gene 4283)
In words: BSK_BE3C_MIG: BioMAP Diversity Plus: BE3C Assay for Monokine induced gamma interferon (MIG) Biomarker Activity (AID 2283035). The following applies: primary human bronchial epithelial cells; actives raise or lower the signal. The gist of the method: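 ELISA read-out of MIG in human lung bronchial epithelial primary cultures, 24 h post-dosing. Bidirectional curve fit vs DMSO baseline.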

Read-out in test [19]: Transforming growth factor beta 1 (TGFb1), TGFB1 (gene 7040)
In words: BSK_BE3C_TGFb1: BioMAP Diversity Plus: BE3C Assay for Transforming growth factor beta 1 (TGFb1) Biomarker Activity (AID 2283036;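 further: TGF-b1 protein level measured by ELISA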). The following applies: primary human bronchial epithelial cells; actives raise or lower the signal. The gist of the method: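 In this human primary bronchial epithelial system, an ELISA quantified TGF-b1 one day after dosing. Endpoint changes in either direction were fitted relative to DMSO.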

From PubChem BioAssay (EPA / NIEHS) come the findings set out here.

Active and inactive are the calls of the source. How the source made its calls: active means hit-call score of the fitted dose curve at least 0.9, where 1 is the maximum; inactive means score below 0.9.

Take `Nc1cc(Cl)cc(C(=O)O)c1Cl`: the outcome in test [1], in test [2], in test [3], in [4], in [5] and in test [6] was inactive. Besides, the outcome in test [7], in test [8], in test [9], in test [10], in [11] and in [12] was inactive. The outcome in test [13], in [14] and in [15] was inactive.

With `O=P(OCCCl)(OCCCl)OCCCl`, the result in [1], in test [16], in test [17], in test [2], in test [3] and in test [4] was inactive. In addition, the outcome in test [5], in test [6], in test [7], in test [8], in [9] and in test [10] was inactive. Further, the outcome in [11], in test [12], in [13], in test [14] and in test [15] was inactive.

Take `CN(C)C(=O)Nc1ccc(Cl)cc1`: the outcome in test [1], in test [18], in test [19], in test [17], in test [2] and in test [3] was inactive. The outcome in [4], in test [5], in [6], in test [7], in test [8] and in test [9] was inactive. Further, the result in test [10], in test [11], in test [12], in [13], in [14] and in test [15] was inactive.

Turning to `O=C(Oc1ccc(Br)cc1)N1CCN2CCC1CC2`, the outcome in test [1], in test [19], in [17], in [2], in [3] and in [4] was inactive. Further, the outcome in [5], in test [6], in test [7], in [8], in test [9] and in [10] was inactive. The result in test [11], in [12], in [13], in test [14] and in test [15] was inactive.

As to `CC(C)(OOC(C)(C)c1ccccc1)c1ccccc1`, the AC50 was 26400 nM (active) in test [1]; 11600 nM (active) in test [3]; 28800 nM (active) in [7]; 30300 nM (active) in test [11]; 32100 nM (active) in test [15]. The result in test [18], in [17], in test [2], in test [4], in [5] and in test [6] was inactive. Further, the outcome in test [8], in [9], in [10], in test [12], in test [13] and in test [14] was inactive.

`CCN(CC)N=O`: the outcome in test [1], in test [18], in test [19], in test [17], in test [2] and in test [3] was inactive. For the same compound, the result in [4], in test [5], in test [6], in test [7], in test [8] and in test [9] was inactive. The outcome in test [10], in test [11], in test [12], in test [13], in test [14] and in test [15] was inactive.

In the case of `OCCCBr`, the outcome in test [1], in test [18], in test [19], in test [17], in test [2] and in test [3] was inactive. For the same compound, the outcome in test [4], in test [5], in test [6], in [7], in test [8] and in test [9] was inactive. In addition, the outcome in [10], in test [11], in test [12], in test [13], in [14] and in [15] was inactive.

Consider `Oc1ccccc1Cl`, for which the outcome in test [1], in [16], in [17], in test [2], in test [3] and in test [4] was inactive. Besides, the outcome in test [5], in [6], in test [7], in test [8], in test [9] and in [10] was inactive. Besides, the result in [11], in [12], in test [13], in test [14] and in test [15] was inactive.

On to `ClCCOCCCl`, for which the outcome in test [1], in [17], in test [2], in test [3], in test [4] and in test [5] was inactive. Besides, the outcome in test [6], in test [7], in [8], in test [9], in [10] and in [11] was inactive. The result in test [12], in test [13], in test [14] and in [15] was inactive.

In the case of `CC(C)(C)OOC(=O)c1ccccc1`, the outcome in test [1], in [18], in [2], in test [3], in test [4] and in test [5] was inactive. Further, the result in [6], in test [7], in test [8], in test [9], in test [10] and in test [12] was inactive. For the same compound, the outcome in test [13], in test [14] and in test [15] was inactive. Also, the AC50 in test [11] was 8080 nM (active).

Take `CCC[CH2][Sn]([Cl])([CH2]CCC)[CH2]CCC`: the AC50 is 148 nM (active) in test [1]; 148 nM (active) in test [2]; 148 nM (active) in test [3]; 1500 nM (active) in test [4]; 227 nM (active) in test [5]; 1010 nM (active) in test [6]. In addition, the half-maximal activity concentration (AC50) in test [7] was 353 nM (active); in test [8], 273 nM (active); in [9], 226 nM (active); in test [10] it was 383 nM (active); in test [11], 148 nM (active); in test [12], 326 nM (active). For the same compound, the concentration at half-maximal activity (AC50) was 148 nM (active) in [13], 402 nM (active) in test [14] and 3970 nM (active) in test [15].

`COC(=O)Nc1nc2ccccc2[nH]1`: the result in test [1], in [2], in test [3], in test [4], in [5] and in test [6] was inactive. Further, the outcome in [8], in test [9], in [10], in [12], in test [13] and in test [14] was inactive. For the same compound, the outcome in test [15] was inactive. The AC50 in test [7] is 5430 nM (active); in test [11], 8490 nM (active).

With `CC(C)N(Cc1ccccc1)C(=O)C(C)(C)C`, the result in test [1], in [18], in test [2], in test [3], in test [4] and in [5] was inactive. The outcome in test [6], in test [7], in test [8], in test [9], in test [10] and in test [11] was inactive. The result in test [12], in [13], in test [14] and in [15] was inactive.
